Assay results as given in PubChem BioAssay AID1963317 (National Center for Advancing Translational Sciences (NCATS), 2024).
Inconclusive results are not listed. Values without a mark were called inactive. Active and inactive are the calls of the source. Calls come from the whole dose curve.

Each molecule was assayed against Tyrosine-protein kinase ABL1 (Homo sapiens) (UniProt P00519) (assay: ABL1 kinase (ABL1-N-HiBiT) enzymatic inhibition screen - Functional assay). Settings: luminescence; series mostly up to 57.5 µM; activity change, negative = inhibition: at the top concentration.
Summary of the method: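 ABL1-N-HiBiT enzyme (10 nM final) preincubated with compounds 30 min at room temperature in buffer with 87.5 uM ATP, then reacted with abltide peptide substrate 3 h at room temperature. Remaining ATP read by Kinase-Glo Plus luminescence.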

Chain of Tyrosine-protein kinase ABL1 (Homo sapiens) (P00519 whole entry, looked up): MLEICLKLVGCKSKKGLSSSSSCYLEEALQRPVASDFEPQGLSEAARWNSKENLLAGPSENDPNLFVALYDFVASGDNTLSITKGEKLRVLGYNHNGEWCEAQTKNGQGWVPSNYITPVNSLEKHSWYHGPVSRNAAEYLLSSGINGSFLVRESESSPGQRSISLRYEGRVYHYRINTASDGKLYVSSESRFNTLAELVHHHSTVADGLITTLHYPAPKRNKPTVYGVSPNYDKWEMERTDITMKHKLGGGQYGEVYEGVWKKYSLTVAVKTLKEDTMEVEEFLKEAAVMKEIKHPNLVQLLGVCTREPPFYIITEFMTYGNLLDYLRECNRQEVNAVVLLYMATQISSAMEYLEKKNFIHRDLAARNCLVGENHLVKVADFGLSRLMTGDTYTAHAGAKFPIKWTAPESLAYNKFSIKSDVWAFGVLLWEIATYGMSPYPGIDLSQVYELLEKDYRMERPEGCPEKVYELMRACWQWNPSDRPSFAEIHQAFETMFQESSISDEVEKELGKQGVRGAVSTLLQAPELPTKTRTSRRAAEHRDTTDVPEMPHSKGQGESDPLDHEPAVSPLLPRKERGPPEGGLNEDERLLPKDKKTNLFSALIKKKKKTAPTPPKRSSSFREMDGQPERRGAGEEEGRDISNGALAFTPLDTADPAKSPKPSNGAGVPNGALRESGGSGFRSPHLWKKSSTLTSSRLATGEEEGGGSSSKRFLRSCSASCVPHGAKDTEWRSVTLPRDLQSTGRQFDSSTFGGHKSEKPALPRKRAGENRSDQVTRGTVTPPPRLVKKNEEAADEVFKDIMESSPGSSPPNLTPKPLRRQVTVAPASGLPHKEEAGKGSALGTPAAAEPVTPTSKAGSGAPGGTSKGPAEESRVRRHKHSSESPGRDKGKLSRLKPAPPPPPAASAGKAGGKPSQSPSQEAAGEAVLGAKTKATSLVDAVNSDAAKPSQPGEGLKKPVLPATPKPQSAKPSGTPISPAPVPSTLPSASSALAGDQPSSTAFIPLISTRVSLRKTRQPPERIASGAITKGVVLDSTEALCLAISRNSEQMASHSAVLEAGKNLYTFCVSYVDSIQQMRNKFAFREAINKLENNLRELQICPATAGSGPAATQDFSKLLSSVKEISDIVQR

Compound | Potency | activity change, negative = inhibition
Cc1cc(Nc2ncc3cc(-c4c(Cl)cccc4Cl)c(=O)n(C)c3n2)ccc1F | 0.0375 µM (active) | –
c1ccc2c(-c3cnn4cc(-c5ccc(N6CCNCC6)cc5)cnc34)ccnc2c1 | 0.127 µM (active) | –
Cn1cc(-c2cc3c(N4CCN(c5ncc([C@@](C)(N)c6ccc(F)cc6)cn5)CC4)ncnn3c2)cn1 | 12.9 µM (active) | –
COc1ccc(-n2c(SCC#N)nc3sc4c(c3c2=O)CCCC4)cc1 | – | 42.3%
Cn1ncc(NC(=O)c2nc(-c3c(F)cccc3F)sc2N)c1N1CC[C@@H](N)[C@H](F)CC1 | – | 37.9%
Cc1ccccc1-n1c([C@H](C)Nc2nc(N)nc3nc[nH]c23)nc2cccc(C)c2c1=O | – | 46.3%
CN1CCN(CCCNc2ncc(Cl)c(-c3cc4c(C(=O)NC5CC5)cccc4s3)n2)CC1 | – | 48.8%
CC[C@@](C)(Nc1ccnc(-c2c[nH]c3ncccc23)n1)C(=O)NCC(F)(F)F | 7.06 µM (active) | –
CCCCCCCCCCCCc1ccc(S(=O)(=O)Nc2nncs2)cc1 | – | 33.8%
O=C(Nc1cc(C(F)(F)F)ccc1N1CCCCC1)c1ccncc1 | – | 46.1%
Cc1nc2ccc(-n3ncc(C(=O)c4cc5ccccc5[nH]4)c3N)cc2[nH]1 | – | 10.1%
Cc1cc(Nc2ncc3c(n2)N(C)C(=O)N(c2cc(NC(=O)c4cccc(C(F)(F)F)c4)ccc2C)C3)n(C)n1 | 0.141 µM (active) | –
O=C(NCCO)c1cccc(-c2cc(Nc3ccc(OC(F)(F)F)cc3)ncn2)c1 | – | 30%
O=C(Nc1ccc(OC(F)(F)F)cc1)c1sccc1NCc1ccnc2ccccc12 | – | 42.3%
O=c1cc(N2CCOCC2)nc2c3ccccc3ccn12 | – | 42.2%
CNC(=O)c1ccccc1Nc1nc(Nc2ccc(N3CCOCC3)cc2OC)ncc1Cl | – | 22%
Nc1nc(Nc2ccc(S(N)(=O)=O)cc2)n(C(=S)Nc2c(F)cccc2F)n1 | 4.72 µM (active) | –
C[C@@H]1CCNC(=O)c2cc3ccc(C(=O)Nc4nc5ccccc5n4CCCN(C)C)cc3n21 | – | 44.9%

Compound | Potency | activity change, negative = inhibition
Cc1[nH]c2ccccc2c1C1=C(NCCc2ccc(F)cc2)C(=O)N(C)C1=O | – | 47.9%
Oc1ccc(-c2ccc(-c3cc(Nc4cccc(CNC5CC5)c4)n[nH]3)cc2)c(O)c1 | – | 19.9%
COc1ccc(-n2c(C)c([N+](=O)[O-])c3ccc(O)cc32)cc1 | – | 34.3%
C[C@@H](NC(=O)c1ncnc(N)c1Cl)c1ncc(C(=O)Nc2cc(C(F)(F)F)c(Cl)cn2)s1 | 6.29 µM (active) | –
COc1cc(N2CCN(C)CC2)ccc1Nc1nc(N)c(C(=O)c2c(Cl)cccc2Cl)s1 | – | 46.2%
c1cc(-c2cc(C3CCNCC3)[nH]n2)ccn1 | – | 38.6% [at 28.8 µM]
NC1(C(=O)N[C@@H](CCO)c2ccc(Cl)cc2)CCN(c2ncnc3[nH]ccc23)CC1 | – | 27.4%
Cc1cccc(C)c1-n1c(=O)c2cnc(Nc3ccc(N4CCN(C)CC4)cc3)nc2n2c3ccccc3nc12 | 4.08 µM (active) | –
CCNC(=O)Nc1ccc(-c2nc3c(c(N4CCOC[C@@H]4C)n2)CCN(c2ncccn2)C3)cc1 | – | 27.9%
CCN1C(=O)CNc2ncc(-c3ccc(-c4ncn[nH]4)nc3C)nc21 | – | 40.2%
S=C(NCc1ccc2c(c1)OCO2)N1CCN(c2ncnc3c2oc2ccccc23)CC1 | – | 44.2%
C=CC(=O)N1CCC(Oc2cc3c(Nc4ccc(Cl)c(Cl)c4F)ncnc3cc2OC)CC1 | – | 5.31%
FC(F)(F)c1ccc(/C=C/c2nc(COc3ccc(CCCCn4ccnn4)cc3)co2)cc1 | – | 44.5%
COc1cc(N2CCC(N3CCN(C)CC3)CC2)ccc1Nc1ncc(Cl)c(Nc2ccccc2P(C)(C)=O)n1 | 9.15 µM (active) | –
Cn1sc(=O)n(Cc2ccccc2)c1=O | – | 38.2%
COc1cc(NC(=O)c2cccc(-n3cc(NC(=O)Nc4cccc(C)c4)cn3)c2)cc(OC)c1OC | – | 32.6%
CCCCNc1ncc2c(-c3ccc(S(=O)(=O)N4CCOCC4)cc3)nn(C3CCC(O)CC3)c2n1 (stereo unspecified) | 7.48 µM (active) | –
CNS(=O)(=O)c1ccc2c(c1)/C(=C/c1[nH]c3c(c1CCCN1CCN(C)CC1)CCCC3)C(=O)N2 | 9.15 µM (active) | –
